The target in assay [1] is Glucocorticoid receptor (Homo sapiens) (UniProt P04150). The assay is described as follows: GR-EFC Redistribution (AID 451; calls by dose curve; note: potency is the fitted concentration of half-maximal effect). The settings on record: CHO-K1 GR-EFC translocation, beta-gal luminescence, 2 h. A digest of the protocol:
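CHO-K1 cells expressing nuclear EA and GR-ED fragments of b-gal; compounds titrated up to 46 uM final, 2 h at 37 C. GR nuclear translocation read as complemented b-gal luminescence after 1 h RT detection.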

The target of assay [2] is Cytochrome P450 2C9 (Homo sapiens) (UniProt P11712). The assay is described as follows: qHTS Assay for Inhibitors and Substrates of Cytochrome P450 2C9 (AID 883). Note: potency is the fitted concentration of half-maximal effect; nearly all actives have a fitted effect of over 60% in size. The settings on record: recombinant CYP2C9, luciferin-H luminescence, 60 min; series mostly up to 57.1 µM. Summed up: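 Human CYP2C9 (10nM) with Luciferin-H at 100uM (its KM) in 25mM KPO4; compound preincubated 10 min at 37C, then NADPH regeneration for 60 min at 37C. Luciferin read by luminescence after detection reagent; normalized to 57uM sulphaphenazole as full inhibition.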
Background: In qHTS, concentration-response curves come from the screen itself.

In assay [3] the target is DNA dC->dU-editing enzyme APOBEC-3G (Homo sapiens) (UniProt Q9HC16). The assay is described as follows: qHTS for inhibitors of Vif-A3G interactions: Validation (AID 588379). The settings on record: Vif-A3G protein interaction assay; series mostly up to 46.1 µM. A digest of the protocol:
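HeLa cells stably expressing Vif and A3G-eYFP, 700 cells/well, incubated overnight at 37 deg C, then exposed to compound overnight at 37 deg C. Inhibition of Vif-mediated degradation read as increased yellow fluorescence (Ex 488/Em 500-530) by laser-scanning cytometry.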

For assay [4], the target named is 3',5'-cyclic-AMP phosphodiesterase 4B (Homo sapiens) (UniProt Q07343). The assay is described as follows: qHTS Assay for Inhibitors of PDE-IV (AID 607; active = well fitted activation curve with a large enough effect in the main read-out, with a control signal flat, not every such curve was filed as active). The settings on record: HEK293 ACTOne CNG channel cells, membrane potential fluorescence; series mostly up to 22.9 µM. A digest of the protocol: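 HEK293 ACTOne cells with CNG channel (1000/well), endogenous PDE4; membrane potential dye, compounds up to 22.9 uM final. Fluorescence Ex 535/Em 590; RO 20-1724 (100 uM final) as reference.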

In assay [5] the target is Estrogen receptor (Homo sapiens) (UniProt P03372). Briefly: qHTS assay for small molecule antagonists of estrogen receptor alpha signaling (AID 588513; active = well fitted curve in the direction sought with a large enough effect in the signal ratio, with a control signal flat, not every such curve was filed as active; the % refers to the signal ratio). The settings on record: ER-alpha-UAS-bla HEK293, beta-lactamase ratio, antagonist mode; series mostly up to 76.9 µM. A digest of the protocol:
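Fluorescence from CCF4 substrate after 2 h at room temperature gave reporter activity; cells had been exposed to compound and 0.5nM 17-beta-estradiol for 18 h at 37 C. Hill-equation fitting yielded IC50 and maximal response.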

Assay [6] in a line: AP1 Signaling Pathway (AID 357; active = well fitted curve in either direction with a large enough effect, not every such curve was filed as active;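 note: ME-180 reporter cells stimulated with EGF at its EC50 level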). The settings on record: ME-180 (cervical carcinoma) AP-1-bla reporter, EGF-induced, beta-lactamase ratio, 5 h; at 7.69 µM (top of the series) unless noted. Summed up:
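AP-1-bla ME-180 cells, Opti-MEM + 0.5% dialyzed FBS, plated overnight 37 °C. Cpd titration + EC50 EGF, 5 h 37 °C. CCF4 2.5 h RT; ex 405, em 460/530 ratio → %activity, AC50.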

Unmarked numbers belong to inactive results. Inconclusive results are not listed. A call without a number means that no potency is given here. The source made the active and inactive calls. Unless noted, calls come from the whole dose curve; as a rule, active = well fitted curve in the direction sought with a large enough effect; inconclusive = small, poorly fitted or top-dose-only effect, or another doubt; inactive = no such curve, though single readings can be large; an effect the other way counts as inactive or inconclusive.

Chain of Estrogen receptor (Homo sapiens) (P03372 whole entry, looked up): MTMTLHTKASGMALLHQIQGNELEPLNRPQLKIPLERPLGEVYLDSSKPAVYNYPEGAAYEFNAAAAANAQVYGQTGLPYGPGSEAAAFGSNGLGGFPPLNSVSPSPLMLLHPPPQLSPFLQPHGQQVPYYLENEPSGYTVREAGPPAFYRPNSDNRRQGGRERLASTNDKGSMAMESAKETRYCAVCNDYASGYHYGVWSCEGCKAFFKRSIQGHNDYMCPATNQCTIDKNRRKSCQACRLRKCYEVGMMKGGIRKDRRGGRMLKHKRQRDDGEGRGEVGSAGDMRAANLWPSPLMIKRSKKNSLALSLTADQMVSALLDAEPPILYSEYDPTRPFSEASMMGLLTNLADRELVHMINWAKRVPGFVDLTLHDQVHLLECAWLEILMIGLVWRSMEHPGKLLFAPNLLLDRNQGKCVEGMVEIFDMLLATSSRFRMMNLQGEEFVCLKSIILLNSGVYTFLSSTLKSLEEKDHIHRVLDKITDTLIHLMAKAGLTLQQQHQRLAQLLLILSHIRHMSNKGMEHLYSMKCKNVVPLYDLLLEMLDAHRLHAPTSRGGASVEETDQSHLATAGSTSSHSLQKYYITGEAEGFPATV
Chain of Cytochrome P450 2C9 (Homo sapiens) (P11712 whole entry, looked up): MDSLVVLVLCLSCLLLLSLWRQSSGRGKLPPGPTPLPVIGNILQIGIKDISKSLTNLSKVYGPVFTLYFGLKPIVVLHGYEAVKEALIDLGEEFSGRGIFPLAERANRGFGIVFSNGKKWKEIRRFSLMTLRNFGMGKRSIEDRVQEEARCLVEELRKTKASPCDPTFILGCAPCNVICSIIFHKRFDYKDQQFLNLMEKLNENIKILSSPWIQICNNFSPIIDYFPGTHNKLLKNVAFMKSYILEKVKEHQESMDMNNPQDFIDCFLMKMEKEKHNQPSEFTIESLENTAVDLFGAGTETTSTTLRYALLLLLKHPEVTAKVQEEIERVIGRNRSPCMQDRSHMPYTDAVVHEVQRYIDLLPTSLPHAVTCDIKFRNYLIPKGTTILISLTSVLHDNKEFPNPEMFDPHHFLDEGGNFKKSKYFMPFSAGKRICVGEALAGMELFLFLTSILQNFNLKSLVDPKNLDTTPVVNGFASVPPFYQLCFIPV
Chain of DNA dC->dU-editing enzyme APOBEC-3G (Homo sapiens) (Q9HC16 whole entry, looked up): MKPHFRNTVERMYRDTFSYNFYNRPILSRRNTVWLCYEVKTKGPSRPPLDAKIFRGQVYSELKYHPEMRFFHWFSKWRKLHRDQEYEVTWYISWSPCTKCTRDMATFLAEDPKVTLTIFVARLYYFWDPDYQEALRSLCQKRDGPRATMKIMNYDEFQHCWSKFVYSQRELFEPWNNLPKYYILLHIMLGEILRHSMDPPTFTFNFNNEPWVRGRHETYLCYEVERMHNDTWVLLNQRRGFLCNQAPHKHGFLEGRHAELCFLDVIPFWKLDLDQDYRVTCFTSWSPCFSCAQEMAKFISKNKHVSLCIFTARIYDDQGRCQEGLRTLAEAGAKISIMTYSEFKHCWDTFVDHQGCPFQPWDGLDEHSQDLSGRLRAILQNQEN
Chain of 3',5'-cyclic-AMP phosphodiesterase 4B (Homo sapiens) (Q07343 whole entry, looked up): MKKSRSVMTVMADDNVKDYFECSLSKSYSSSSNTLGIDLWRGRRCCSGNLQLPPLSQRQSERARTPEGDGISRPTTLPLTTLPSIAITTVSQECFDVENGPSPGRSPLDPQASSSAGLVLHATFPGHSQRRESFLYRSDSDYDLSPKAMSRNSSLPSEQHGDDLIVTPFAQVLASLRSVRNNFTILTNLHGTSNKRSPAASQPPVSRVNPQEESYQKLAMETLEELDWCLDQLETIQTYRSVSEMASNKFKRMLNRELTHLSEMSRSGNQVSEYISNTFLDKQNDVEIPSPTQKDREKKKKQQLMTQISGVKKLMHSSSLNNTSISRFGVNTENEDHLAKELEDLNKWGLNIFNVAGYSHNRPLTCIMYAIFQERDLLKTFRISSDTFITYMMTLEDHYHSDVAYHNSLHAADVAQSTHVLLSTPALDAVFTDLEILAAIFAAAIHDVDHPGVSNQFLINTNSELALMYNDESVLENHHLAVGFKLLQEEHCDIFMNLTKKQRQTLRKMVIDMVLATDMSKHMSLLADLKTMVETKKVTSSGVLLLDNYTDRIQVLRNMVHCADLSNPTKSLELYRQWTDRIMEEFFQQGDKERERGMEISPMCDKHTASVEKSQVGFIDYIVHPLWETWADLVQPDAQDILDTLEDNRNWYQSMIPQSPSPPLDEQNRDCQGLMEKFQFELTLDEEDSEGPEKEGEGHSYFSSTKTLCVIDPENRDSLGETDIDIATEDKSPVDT
Chain of Glucocorticoid receptor (Homo sapiens) (P04150 whole entry, looked up, the tested form may be a part): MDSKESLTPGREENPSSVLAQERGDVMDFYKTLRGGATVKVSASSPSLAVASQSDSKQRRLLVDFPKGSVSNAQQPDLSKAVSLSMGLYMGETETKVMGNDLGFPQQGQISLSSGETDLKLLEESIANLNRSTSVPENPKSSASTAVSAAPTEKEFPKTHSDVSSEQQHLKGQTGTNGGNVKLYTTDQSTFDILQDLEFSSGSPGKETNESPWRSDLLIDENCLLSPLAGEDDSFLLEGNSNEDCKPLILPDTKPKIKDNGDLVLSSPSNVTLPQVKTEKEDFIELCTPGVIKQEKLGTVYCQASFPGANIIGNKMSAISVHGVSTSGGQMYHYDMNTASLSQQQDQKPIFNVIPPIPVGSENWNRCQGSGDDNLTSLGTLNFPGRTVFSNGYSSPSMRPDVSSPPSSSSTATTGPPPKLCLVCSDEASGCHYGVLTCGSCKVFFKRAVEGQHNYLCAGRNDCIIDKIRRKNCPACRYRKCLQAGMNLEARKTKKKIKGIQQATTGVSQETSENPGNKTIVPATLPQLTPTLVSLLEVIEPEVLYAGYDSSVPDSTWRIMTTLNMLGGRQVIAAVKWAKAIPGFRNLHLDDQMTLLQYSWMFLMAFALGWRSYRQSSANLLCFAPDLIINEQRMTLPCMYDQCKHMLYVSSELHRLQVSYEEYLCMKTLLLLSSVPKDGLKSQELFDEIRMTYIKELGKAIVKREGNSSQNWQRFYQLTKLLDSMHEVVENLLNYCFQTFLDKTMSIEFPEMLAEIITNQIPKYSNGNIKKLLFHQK

For the compound `O=c1cc(-c2cccc(O)c2)oc2c(O)c(O)ccc12`, the Potency was greater than 46 µM in assay [1] and 1.58 µM (active) in assay [2]. The outcome in assay [3] was inactive.

For `CN1CC[C@H](CN2c3ccccc3Sc3ccccc32)C1`, in assay [4], the Potency result is “inactive”.

Consider `O[C@@H]([C@H](O)[C@@H](O)CBr)[C@@H](O)CBr`, for which the Potency result in assay [5] is “inactive”.

As to `CC1(C)CC(N=C=O)CC(C)(CN=C=O)C1` (configuration not stated), the Potency entry in assay [5] was “inactive”.

Regarding `O=C1c2ccccc2C(=O)C1c1ccc2ccccc2n1`, in assay [6], the activity change, negative = inhibition was 13% [at 17.2 µM].

These data come from PubChem BioAssay (NCATS).
